Bioassay records as filed in PubChem BioAssay.
Compounds with a hit are over-represented: about 3.7% of the library has one in this group of screens.
MazF activator = activators of E. coli MazEF toxin-antitoxin RNase. P0AE70. FAM/BHQ RNA-DNA oligo cleavage fluorescence, 5 h. activation, % at 20 µM. hit rate 0.32% among 350,000; in the data active = activation above about 50%
Target sequence (P0AE70 whole entry, looked up): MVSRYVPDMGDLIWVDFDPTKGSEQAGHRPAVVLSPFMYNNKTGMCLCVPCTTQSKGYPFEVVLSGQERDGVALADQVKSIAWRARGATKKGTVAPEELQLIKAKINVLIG
Anthrax LF inh2 = anthrax lethal factor protease inhibition. P15917. multiplex microsphere protease cleavage assay, LF. inhibition, % at 10 µM. hit rate 0.12% among 360,000. AID 588501; also: plate controls were buffer without enzyme for full effect and enzyme alone for no effect
Bead autofluor = compound fluorescence in toxin protease inhibitor counterscreen | compound autofluorescence counterscreen, microsphere flow cytometry; stronger effect = higher value | AID 624483 | fluorescence intensity (no concentration beside the values) | hit rate 3.1% among 360,000; in the data active = fluorescence intensity above about 16000; inconclusive = no clear call, values can overlap the other calls
BoNT-A LC inh2 = BoNT A light chain protease inhibition | multiplex microsphere protease substrate cleavage, flow cytometry | inhibition, % at 10 µM | hit rate 0.17% among 360,000 | AID 588499; also: plate controls were buffer without enzyme for full effect and enzyme alone for no effect
BoNT-F LC inh = inhibitors of Botulinum neurotoxin F light chain protease; hit rate 0.22% among 360,000; Multiplex microsphere protease cleavage assay, flow cytometry; AID 588497; inhibition, % at 10 µM; in the data active = inhibition above about 35%, passing the limit was not always enough; inconclusive = no clear call, values can overlap the other calls; also: plate controls were buffer without enzyme for full effect and enzyme alone for no effect
Active calls of the source: *; ? = inconclusive; nt = not tested or not shown. Rule as the data show it, unless noted: active = inhibition above about 30%; inconclusive = no clear call, values can overlap the other calls; inactive = below that.

SMILES | MazF activator | Anthrax LF inh2 | Bead autofluor | BoNT-A LC inh2 | BoNT-F LC inh
CN1CCN(Cc2c(O)ccc3c(-c4ccccc4)cc(=O)oc23)CC1 | -1.1 | -4.2 | 23428* | ? | -1.8
Cc1ccc(S(=O)(=O)c2cc3c(=O)n4ccccc4nc3n(C)c2=N)cc1 | 3.8 | -5.9 | 18992* | 4.6 | 5.0
CNc1ccc(Br)cc(C(=O)/C=C/c2ccc(OC)cc2)c1=O | -13.1 | 9.2 | 2252 | 28.2 | 1.8
COCCNC(=O)C1CCCN(C(=O)c2sccc2C)CC1 (stereo unspecified) | nt | -0.1 | 3746 | -0.1 | -5.8
CCC(=O)n1nc(-c2ccccc2)nc1SCC(=O)Nc1ccc(C)cc1 | -13.1 | -0.6 | 21542* | -1.4 | -2.8
Cc1cccc(NC(=O)c2cc(NC(=O)C3CC=CCC3C(=O)O)ccc2N2CCOCC2)c1 (stereo unspecified) | -4.2 | -0.2 | 23987* | -0.7 | -4.7
CC(=O)Nc1ccc(S(=O)(=O)NCCc2ccc(F)cc2)cc1 | 5.8 | -3.5 | 19405* | 0.3 | -3.9
CCn1c(CCNC(=O)c2cccs2)nnc1SCC(=O)NC1CCCCC1 | -2.7 | -6.8 | 21522* | ? | 4.4
COC(=O)CNC(=O)c1cccc(-c2ccc(OC)cc2)c1 | 3.6 | -0.4 | 2181 | 0.1 | -3.5
N#Cc1cccc(N2[C@@H](Cc3cc4ccccc4n3Cc3ccccc3)COC[C@H]2Cc2ccc3ccccc3c2)c1 | -3.8 | 1.0 | 3576 | 0.1 | 2.9
COCCCn1c(C)nnc1-c1cnn(-c2ccccc2)c1N | 5.2 | -3.0 | 4032 | -0.9 | -0.7
CCN(CC)c1ccc(C=Nc2cc(C)cc(C)c2)c(O)c1 | -2.0 | 23.8 | 3216 | 50.2* | 13.2
COc1ccc(C2=Nn3c(nnc3-c3ccc(OC)cc3)SC2)cc1 | 4.8 | -7.6 | 11951 | -3.4 | -6.2
O=Cc1ccc(N2N=C(c3ccccc3)CC2c2ccccc2)cc1 (stereo unspecified) | -18.9 | 2.4 | 4507 | 41.5* | 53.1*
COCCN1C[C@@H](CO)O[C@@H](n2cnc3c(NC4CCC4)ncnc32)C1 | nt | -1.3 | 3006 | -0.7 | -9.4
CCC1Oc2ccc(C)cc2N(CC(=O)NCc2cccc(OC)c2)C1=O (stereo unspecified) | 2.1 | -0.8 | 17853* | -4.1 | -7.6
O=C(Cn1nc(-c2ccccc2)ccc1=O)NCC1CCCO1 (stereo unspecified) | 4.8 | -3.1 | 23626* | -4.2 | -5.2
CCOc1ccc(N=C/C=C/c2ccccc2)c(O)c1 | 15.4 | 0.3 | 3275 | 35.1* | -72.5
COc1ccc(-c2ccc(C#N)c(OC)n2)cc1 | 4.2 | -8.5 | 3778 | -1.3 | -1.2
COc1ccc(OCCCC(=O)Nc2cc(Cl)ccc2-n2cncn2)cc1 | -0.9 | -19.7 | 17700* | -87.4 | -131.0
Cc1ccnc(-n2c(-c3ccccc3)nc3ccccc3c2=O)c1 | 0.2 | -0.5 | 19731* | 3.6 | 1.3
CCN1CCCc2cc(CN(CCN3CCOCC3)C(=O)Nc3ccc(C)c(C)c3)ccc21 | -14.4 | -2.3 | 20262* | -1.8 | -9.3
C[C@@H]1CNC(=O)c2c(C(=O)N[C@@H](Cc3c[nH]c4ccccc34)C(=O)OC(C)(C)C)ncn21 | 3.6 | -2.1 | 3794 | 0.2 | 0.5
NC(=O)C1(N2CCCCC2)CCN(Cc2ccc(F)cc2)CC1 | -1.0 | 1.0 | 21961* | -5.2 | -1.7
CN1CCN(C(=O)CCNC(=O)Cn2ccc3ccccc3c2=O)CC1 | -15.3 | -11.6 | 6370 | 1.6 | 3.8
SMILES | MazF activator | Anthrax LF inh2 | Bead autofluor | BoNT-A LC inh2 | BoNT-F LC inh
CCOC(=O)c1ccc(NC(=O)Nc2ccc3c4c(cccc24)C(=O)N3CC)cc1 | 35.2 | 0.5 | 21257* | -1.7 | -2.2
CN(CC(=O)Nc1cccc(Cl)c1)S(=O)(=O)/C=C/c1ccccc1 | 1.4 | -2.6 | 4062 | -1.4 | -10.1
CC1(O)c2ccccc2C(=O)N1Cc1ccccc1 (stereo unspecified) | 5.1 | 0.6 | 17655* | -2.5 | -2.1
COc1ccc(C(CNC(=O)c2ccc(-c3nc4ccccc4s3)o2)N2CCCC2)cc1 (stereo unspecified) | 2.0 | 5.8 | 20254* | -11.3 | -4.5
Cc1ccsc1/C=c1\sc2ncnn2c1=O | -10.2 | -0.9 | 20527* | -1.8 | -1.6
CCn1c(=O)cc(SCC(=O)NCc2cccnc2)c2ccccc21 | -1.1 | 0.3 | 9751 | -0.4 | -1.7
O=C(Nc1cccc(C(F)(F)F)c1)C1CC(=O)N(Cc2ccco2)C1 (stereo unspecified) | 3.2 | -5.2 | 3413 | 0.4 | -5.5
Cc1cc2cc(C=C(C#N)C#N)c(Cl)nc2cc1C | 53.2* | -0.8 | 2089 | 0.0 | 1.3
CCOc1ccc(C(=O)N2CCC(C(=O)c3ccc4c(c3)OCCO4)CC2)cc1 | -0.7 | 0.7 | 17361* | 0.7 | -0.2
CN(CC(=O)Nc1ccc(F)c(F)c1F)C(=O)CCN1C(=O)C2CC=CCC2C1=O (stereo unspecified) | 10.8 | 0.2 | 3844 | 0.0 | -5.2
COC(=O)CN1C(=O)C(C)(C)Oc2ccc(C(=O)NC3CC3)cc21 | -11.7 | -0.4 | 22838* | ? | -3.3
